Experimental data published in PubChem BioAssay (NCATS).
Where “and” joins values, the source holds several entries; their conditions need not be identical. Equal entries are not always repeated. Inconclusive results are not listed. Unmarked numbers belong to inactive results. Calls of active or inactive are those of the source. Calls follow the shape of the dose curve; as a rule, active = well fitted inhibition curve with a large enough effect in the repeat runs; inconclusive = weak or mixed curves; inactive = no such curve, though single readings can be large or run the other way.

Each compound was assayed against Cytochrome P450 2C9 (Homo sapiens) (UniProt P11712) (assay: Cytochrome P450 family 2 subfamily C member 9 (CYP2C9) small molecule antagonists: luciferase biochemical (cell-free) qHTS assay (AID 1645842; also: nearly all actives have a fitted effect of over 55% in size)). Conditions: P450-Glo CYP2C9 enzyme assay, luciferin luminescence; series mostly up to 57.4 µM; activity change, negative = inhibition: at the top concentration.
Protocol: National Center for Advancing Translational Sciences [NCATS] Assay Overview: Cytochrome P450 (CYP) enzymes are membrane-bound hemeproteins that play a key role in metabolism of drugs and xenobiotics. Assaying the effect of chemicals on CYP isozymes is useful to minimize the adverse drug reactions and toxicities in drug development process. Chemical compounds were tested for their effect on CYP enzyme activities by using P450-Glo (TM) screening systems (Promega Corporation, Madison, WI). These systems provide a luminescent method containing proluciferin substrates and are converted to luciferin products by CYP isozymes. The luciferin products formed are detected with a luciferin detection reagent, and the amount of light produced is proportional to CYP activity. P450-Glo (TM) CYP2C9 screening system (Catalog. No. V9790) was used to detect the compounds that interfere in CYP2C9 activity.
Assay Protocol Summary: Two ul of enzyme-substrate mix supplemented with 0.4% Bovine Serum Albumin was dispensed into medium binding white/solid 1536-well plates (Greiner Bio-One North America Inc., Monroe, NC) using a Flying Reagent Dispenser (FRD, Aurora Discovery, San Diego, CA). […] The assay plates were incubated at room temperature for 10 min. Then 2 ul of NADPH regeneration solution was added to each well of the assay plates using an FRD and incubated at 37C for 1 h. The reaction was stopped by adding 4 ul of detection reagent using an FRD and after 20 min incubation at room temperature, the luminescence signal was measured using a ViewLux plate reader (Perkin Elmer, Shelton, CT). Data were expressed as relative luminescence units.
% is scaled to controls: 0 for no effect and ±100 for the full control effect; potency is read from the fitted curve at half-maximal effect.

Cytochrome P450 2C9 (Homo sapiens), sequence (P11712 whole entry, looked up): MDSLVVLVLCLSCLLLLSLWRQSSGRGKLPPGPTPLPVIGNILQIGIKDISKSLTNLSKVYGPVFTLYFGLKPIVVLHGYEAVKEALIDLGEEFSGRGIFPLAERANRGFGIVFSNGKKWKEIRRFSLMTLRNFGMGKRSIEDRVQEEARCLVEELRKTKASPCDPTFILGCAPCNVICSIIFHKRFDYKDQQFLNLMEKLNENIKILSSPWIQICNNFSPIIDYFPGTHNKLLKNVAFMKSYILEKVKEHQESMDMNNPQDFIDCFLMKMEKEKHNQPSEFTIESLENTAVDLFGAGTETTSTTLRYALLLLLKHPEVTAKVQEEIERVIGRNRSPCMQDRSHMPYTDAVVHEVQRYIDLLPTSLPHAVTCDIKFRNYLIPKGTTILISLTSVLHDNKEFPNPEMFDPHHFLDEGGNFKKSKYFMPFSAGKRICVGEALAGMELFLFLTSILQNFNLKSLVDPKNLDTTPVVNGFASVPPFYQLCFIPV

Q: Which Potency does the source give for `c1ccc2c(CCNc3ccc(Nc4ccncc4)cc3)c[nH]c2c1` here?
A: The Potency was 2.68 µM (active).

Q: For `Cc1cc(Nc2ncnc3ccc(-c4ccc(CNCCS(C)(=O)=O)o4)cc23)ccc1Oc1ccn2ncnc2c1`, which Potency is on record?
A: The Potency was 12 µM (active).

Q: Which Potency does the source give for `Cc1cnc(-c2cnc(NCCNc3ccc(C#N)cn3)nc2-c2ccc(Cl)cc2Cl)[nH]1` here?
A: Its Potency is 1.51 µM (active).

Q: `O=C(O)C1(Cc2cccc(Nc3nccs3)n2)CCC(Oc2cccc(Cl)c2F)CC1` (stereo not given) was tested. Which Potency did it give?
A: The Potency was 7.56 µM (active).

Q: `CNC(=O)c1nn(C)c2c1C(C)(C)Cc1cnc(Nc3ccc(N4CCN(C)CC4)cc3)nc1-2` was tested. Which Potency did it give?
A: Its Potency is 21.3 µM (active).

Q: With `Cc1c(Cn2c(C)nc3c(C(=O)O)cc(N4CCOCC4)cc32)cccc1C(F)(F)F` as the compound, how does the “activity change, negative = inhibition” value read?
A: The value was -14%.

Q: For `CC[C@@H]1C(=O)N(C)c2cnc(Nc3ccc(C(=O)NC4CCC(N5CCN(CC6CC6)CC5)CC4)cc3OC)nc2N1C(C)C` (stereo not given in full), which Potency is on record?
A: Its Potency is 7.56 µM (active) and 12 µM (active).

Q: How did the Potency turn out when `Nc1nc(NCCNc2ncc(-n3ccnc3)c(-c3ccc(Cl)cc3Cl)n2)ccc1[N+](=O)[O-]` was run?
A: Its Potency is 0.134 µM (active).

Q: Which “activity change, negative = inhibition” value does the source give for `NC(=O)c1cccc2cn(-c3ccc([C@@H]4CCCNC4)cc3)nc12` here?
A: The value was -1.54%.

Q: With `C=CC(=O)Nc1cc2c(Nc3ccc(F)c(Cl)c3)ncnc2cc1OCCCN1CCOCC1` as the compound, how does the “activity change, negative = inhibition” value read?
A: The value was 4.91%.

Q: `CCn1cc(-c2ccnc3[nH]c(-c4cccc(CN(C)C)c4)cc23)c(-c2ccc(NC(=O)N(C)C)cc2)n1` was tested. Which Potency did it give?
A: The Potency was 21.3 µM (active).

Q: With `CCCNC(=O)Nc1ccc(Oc2ncnc3cc(OC)c(OC)cc23)cc1Cl` as the compound, how does the “activity change, negative = inhibition” value read?
A: Its value is 7.09%.

Q: How did the “activity change, negative = inhibition” value turn out when `CC1COC2(CCN(c3nc(=O)c4cc(C(F)(F)F)cc([N+](=O)[O-])c4s3)CC2)O1` (stereo not given) was run?
A: The value was 10.2%.

Q: How did the “activity change, negative = inhibition” value turn out when `Nc1ccc(S(=O)(=O)Nc2ncccn2)cc1` was run?
A: The value was 5.79%.

Q: `COc1cc2c(Oc3ccc(NC(=O)C4(C(=O)Nc5ccc(F)cc5)CC4)cc3F)ccnc2cc1OCCCN1CCOCC1` was tested. Which Potency did it give?
A: Its Potency is 3.01 µM (active).

Q: Which Potency does the source give for `COc1ccc(F)c(F)c1C(=O)c1cnc(NC2CCN(S(C)(=O)=O)CC2)nc1N` here?
A: The Potency was 10.7 µM (active) and 19 µM (active).

Q: `CC1(O)CC(c2nc(-c3ccc4ccc(-c5ccccc5)nc4c3)c3c(N)nccn23)C1` (stereo not given) was tested. Which Potency did it give?
A: The Potency was 2.13 µM (active) and 952 nM (active).

Q: For `COc1cc(C)c(Sc2cnc(NC(=O)c3ccc(CNC(C)C(C)C)cc3)s2)cc1C(=O)N1CCN(C(C)=O)CC1` (stereo not given), which Potency is on record?
A: The Potency was 0.536 µM (active).

Q: For `CC(=O)c1c(C)c2cnc(Nc3ccc(N4CCNCC4)cn3)nc2n(C2CCCC2)c1=O`, which “activity change, negative = inhibition” value is on record?
A: The value was -24%.

Q: With `C=C1C(=CC=C2CCC[C@]3(C)[C@@H]([C@H](C)C=C[C@H](C)C(C)C)CC[C@@H]23)C[C@@H](O)C[C@@H]1O` as the compound, how does the Potency read?
A: The Potency was 9.52 µM (active).

Q: `O=C(c1ccc(Nc2nccc(-c3cc4ccccc4s3)n2)cc1)N1CCC(N2CCCC2)CC1` was tested. Which “activity change, negative = inhibition” value did it give?
A: The value was -25.2%.

Q: Which Potency does the source give for `CCS(=O)(=O)c1cccc(-c2cc(C(=O)NC3CCN(C)CC3)c(C)c3[nH]c4ncc(C)cc4c23)c1` here?
A: Its Potency is 4.77 µM (active).

Q: `Nc1nc(Nc2ccc(S(N)(=O)=O)cc2)nn1C(=O)c1c(F)cccc1F` was tested. Which Potency did it give?
A: Its Potency is 0.12 µM (active).

Q: For `CNC(=O)c1cc(Oc2ccc(NC(=O)Nc3cc(C(C)(C)C)nn3-c3ccc4ncccc4c3)c(F)c2)ccn1`, which Potency is on record?
A: The Potency was 6.74 µM (active).

Q: How did the Potency turn out when `Cc1cnc(Nc2ccc(F)cc2Cl)nc1-c1c[nH]c(C(=O)N[C@H](CO)c2cccc(Cl)c2)c1` was run?
A: The Potency was 3.38 µM (active).

Q: With `Cn1c2cc(S(C)=O)sc2c2cnn(Cc3cccc(N)c3)c(=O)c21` (stereo not given) as the compound, how does the Potency read?
A: The Potency was 19 µM (active).

Q: How did the Potency turn out when `CNC(=O)c1ccc(N2C(=S)N(c3cnc(C#N)c(C(F)(F)F)c3)C(=O)C23CCC3)cc1F` was run?
A: The Potency was 6.74 µM (active).

Q: Which Potency does the source give for `CC(C)c1cc(C(=O)N2Cc3ccc(CN4CCN(C)CC4)cc3C2)c(O)cc1O` here?
A: The Potency was 12 µM (active).

Q: For `COc1ccc2c(OCc3nnc4ccc(-c5ccccc5)nn34)ccnc2c1`, which Potency is on record?
A: Its Potency is 0.756 µM (active).

Q: With `Nc1ncnc2c1c(-c1cnc3[nH]ccc3c1)nn2C1CCCC1` as the compound, how does the Potency read?
A: Its Potency is 0.425 µM (active).

Q: With `COc1ccc(C(=O)CC2(O)C(=O)Nc3c(Cl)ccc(Cl)c32)cc1` (stereo not given) as the compound, how does the Potency read?
A: Its Potency is 16.9 µM (active) and 15.1 µM (active).

Q: How did the Potency turn out when `CNC(=O)c1ccccc1Nc1nc(Nc2ccc(N3CCOCC3)cc2OC)ncc1Cl` was run?
A: The Potency was 0.301 µM (active).

Q: For `COc1c(N2C[C@@H]3CCCN[C@H]3C2)c(F)cc2c(=O)c(C(=O)O)cn(C3CC3)c12`, which “activity change, negative = inhibition” value is on record?
A: Its value is 0.504%.

Q: With `COC(=O)c1ccc2c(C(=Nc3ccc(N(C)C(=O)CN4CCN(C)CC4)cc3)c3ccccc3)c(O)[nH]c2c1` as the compound, how does the “activity change, negative = inhibition” value read?
A: The value was -4.53%.

Q: How did the Potency turn out when `CNC(=O)CN1CCC(Oc2cc3c(Nc4cccc(Cl)c4F)ncnc3cc2OC)CC1` was run?
A: Its Potency is 9.52 µM (active).

Q: With `Cc1[nH]nc2ccc(-c3cncc(OC[C@@H](N)Cc4ccccc4)c3)cc12` as the compound, how does the Potency read?
A: The Potency was 9.52 µM (active).

Q: `CN1CCN(Cc2ccc(NC(=O)Nc3ccc(Oc4cc(NC(=O)C5CC5)ncn4)cc3)cc2C(F)(F)F)CC1` was tested. Which Potency did it give?
A: Its Potency is 10.7 µM (active).

Q: `COc1ccc(CC2c3cc(OC)c(OC)cc3CC[N+]2(C)CCC(=O)OCCCCCOC(=O)CC[N+]2(C)CCc3cc(OC)c(OC)cc3C2Cc2ccc(OC)c(OC)c2)cc1OC` (stereo not given) was tested. Which “activity change, negative = inhibition” value did it give?
A: Its value is 3.06%.

Q: Which Potency does the source give for `CC(C)(C)c1cnc(CSc2cnc(NC(=O)C3CCNCC3)s2)o1` here?
A: The Potency was 17.8 µM (active).

Q: `NCC(=O)Nc1ccc(-n2nc(C(F)(F)F)cc2-c2ccc3c(ccc4ccccc43)c2)cc1` was tested. Which Potency did it give?
A: Its Potency is 4.77 µM (active).
